# Screening data as filed in PubChem.
# NS1 function inh: blocks influenza NS1 protein function; 270,000 compounds, 0.4% hits; Potency, µM (titrated, usually from 46.1 µM), for the others: at the highest dose activity, positive = more growth; calls by dose curve; note: actives are rising curves; nearly all actives have a fitted effect of over 50% in size
#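 Read-out: OD600 growth recovery of NS1-expressing budding yeast. Cells grown overnight at 30C in -URA glucose medium, washed, resuspended and diluted 1:100 in 2% galactose assay medium, pH 6.0. Same strain lacking NS1 served as positive control.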
# Cruzain noTriton: inhibitors of Trypanosoma cruzi cruzain without detergent. purified cruzain, Z-FR-AMC fluorescence, no detergent. Potency, µM, for inactives: max response, negative = inhibition, usual class: inhibitors. 200,000 compounds, 2.3% hits. AID 1476;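 note: plate controls were enzyme without inhibitor for no effect and buffer without enzyme for full effect; nearly all actives have a fitted effect of over 40% in size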
# Target sequence (P25779 123-467 limits assumed): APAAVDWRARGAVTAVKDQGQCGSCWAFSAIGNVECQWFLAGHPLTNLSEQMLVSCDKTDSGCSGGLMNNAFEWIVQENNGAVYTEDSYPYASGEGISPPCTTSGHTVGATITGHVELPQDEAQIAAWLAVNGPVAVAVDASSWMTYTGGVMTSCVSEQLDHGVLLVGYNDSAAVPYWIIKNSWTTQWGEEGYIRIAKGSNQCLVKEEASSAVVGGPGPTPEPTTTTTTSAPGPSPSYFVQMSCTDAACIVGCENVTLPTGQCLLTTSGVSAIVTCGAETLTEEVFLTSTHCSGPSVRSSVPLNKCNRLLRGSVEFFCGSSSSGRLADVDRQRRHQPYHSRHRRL
#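 Detergent-free condition (0.00005% Triton X-100) in acetate buffer pH 5.5 with DTT. 1.5 nM enzyme and compound were pre-mixed 15 min, then 2 uM Z-FR-AMC substrate added; reaction progress from fluorescence change between first and third reads (60 s).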
# Cruzain inh Det: cruzain (T. cruzi) inhibition with detergent; P25779; purified cruzain, Z-FR-AMC fluorescence, 0.01% Triton; Potency, µM, without a hit: max response, negative = inhibition, most hits filed as inhibitors; 200,000 compounds, 0.43% hits;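 note: plate controls were neutral wells for no effect and buffer without enzyme for full effect; nearly all actives have a fitted effect of over 40% in size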
#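 Cruzain (1.5 nM) preincubated 15 min at RT with compound in 100 mM sodium acetate pH 5.5, 5 mM DTT, 0.01% Triton X-100. Reaction started with 2 uM Z-FR-AMC; AMC fluorescence (ex 360/em 450 nm) change over 60 s gave rate.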
# * = called active by the depositor; ? = inconclusive; · = not tested or not shown. Many of the other results were omitted from the sample, so hits are more common in it than they were. Unless noted, calls come from the whole dose curve; as a rule, active = well fitted curve in the direction sought with a large enough effect; inconclusive = small, poorly fitted or top-dose-only effect, or another doubt; inactive = no such curve, though single readings can be large; an effect the other way counts as inactive or inconclusive. Potency is the fitted concentration of half-maximal effect.
SMILES,NS1 function inh,Cruzain noTriton,Cruzain inh Det
COc1cc(C2NC(=O)CS2)cc(OC)c1OC (stereo not given),4.7%,1.9%,-1.3%
Cc1noc(C)c1C(=O)Nc1nc(C23CC4CC(CC(C4)C2)C3)cs1,-18.4%,1.0%,-3.5%
CSc1nc(C)c(C(=O)Nc2ccccc2)c(C)c1C#N,-3.5%,-2.1%,-0.2%
CC(C)(C)c1ccc(C(=O)NCC(=O)OCC(=O)c2ccc3c(c2)-c2ccccc2C3)cc1,25.4%,25.1µM*,-3.8%
CCOC(=O)c1c(C)[nH]c(C(=O)CSc2ccc(Cl)cc2)c1C,-5.3%,?,4.5%
Cc1ccc(O)c(C(=O)c2cc(C(=O)NCc3ccccc3)c(=O)n(Cc3ccccc3)c2)c1,14.3%,?,-3.4%
CN(C=O)CP(=O)(O)CN1CCCCC1,3.6%,1.6%,1.0%
Cc1ccc(Cl)cc1Nc1nc(-c2sc(NC(=O)c3ccco3)nc2C)cs1,27.8%,25.1µM*,-3.5%
O=C(CN(C(=O)c1csnn1)c1ccc(F)c(Cl)c1)NCc1ccc2c(c1)OCO2,9.4%,·,·
COc1ccc(CNc2ncnc3cc(OC)c(OC)cc23)cc1,1.0%,-22.8%,-3.7%
O=C1O/C(=C\c2ccccc2)c2ccccc21,-0.4%,-13.0%,-9.8%
C#CCOCCOCCOCCNc1nc(N2CCN(C(=O)[C@H](C)n3cc(CCCN=C(N)N)nn3)CC2)nc(N2CCN(C(=O)[C@H](CCCCN)n3cc(CCCC)nn3)CC2)n1,-13.2%,-0.3%,-15.0%
Cc1ccc(-c2csc(N(Cc3ccccc3)C(=O)COc3ccccc3)n2)cc1,3.4%,7.94µM*,5.9%
[S-]C(=Nc1ccc(Cl)cc1)N[n+]1ccccc1,-1.6%,7.94µM*,20µM*
COc1ccccc1NC(=O)C1=C(C)Nc2nc(SCc3ccccc3)nn2C1c1ccncc1 (stereo not given),·,-7.8%,-0.9%
C=CC(=O)OC,·,-2.3%,1.0%
Cc1nc(SCC(=O)c2cc3ccccc3oc2=O)c(C#N)c(C)c1C(=O)Nc1ccccc1,3.6%,12.6µM*,-6.0%
O=C(Nc1ccc(N=Nc2ccccc2)cc1)c1ccc(Cl)cc1Cl,0.2%,12.6µM*,7.2%
O=C(CSc1nc2ccccc2[nH]1)Nc1ccccc1F,1.1%,-26.7%,-9.4%
Nc1nc2nccc(-c3ccc(Cl)cc3)n2n1,-236.3%,-75.2%,25.1µM*
COc1cc2c(cc1NC(=O)c1cccnc1)oc1ccccc12,-175.5%,?,-8.4%
Cn1c(SCC(=O)Nc2sc3c(c2C#N)CCC3)nnc1C1COc2ccccc2O1 (stereo not given),?,-16.4%,3.3%
CCNC(=O)n1cc(-n2cncn2)c(-c2ccccc2)n1,-4.6%,·,·
CCCCc1ccc(NC(=O)c2ccc3c(c2)CCN3S(=O)(=O)c2ccccc2)cc1,·,?,-1.8%
COc1cccc(Nc2ncc3nc(-c4cccs4)c(=O)n(-c4ccccc4)c3n2)c1,·,6.31µM*,0.8%
SMILES,NS1 function inh,Cruzain noTriton,Cruzain inh Det
O=C(Nc1nc2ccccc2s1)c1ccc(Cl)s1,-33.5%,?,-0.1%
CC1CCN(CC(=O)Nc2sc3c(c2C#N)CCC3)CC1,0.2%,9.2%,-8.1%
O=C(/C=C/c1ccc(F)cc1)NC(=S)NNC(=O)[C@H]1C[C@@H]1c1ccccc1,-39.7%,·,·
NC1=C(c2ccc(F)cc2)C(=O)CS1,2.8%,15.8µM*,?
COC(=O)c1ccccc1NC(=S)N(Cc1ccc2c(c1)OCO2)Cc1cc2cc(OC)ccc2[nH]c1=O,22.1%,10µM*,-9.9%
Fc1ccc2c(Cl)c(-c3nnc(-c4cccs4)o3)sc2c1,2.1%,10µM*,3.6%
CCN(CC)c1nc2c(c(=O)n(C)c(=O)n2C)n1CC(=O)c1ccccc1,-4.9%,·,·
CC(=O)Nc1ccc(OCc2ccc(S(=O)(=O)Cc3ccccc3)cc2)cc1,1.9%,·,·
CCOc1ccc(-c2cc3nc(C4CCN(C(=O)OC(C)(C)C)CC4)c(C(=O)Nc4ccc(C)cc4Cl)cn3n2)cc1,·,?,-8.7%
CC(=O)C1=C(O)C(=O)N(c2cccc(C(=O)O)c2)C1c1ccccc1F (stereo not given),0.0%,-4.5%,-5.8%
CCc1ccc(NC(=O)C(C)Sc2nc(-c3ccco3)c(C#N)c(=O)[nH]2)cc1 (stereo not given),9.5%,·,·
CCOc1cc(/C=C2\C(=O)N(c3nc(-c4ccc(Br)cc4)cs3)N=C2c2ccccc2)ccc1O,?,3.16µM*,?
Cc1ccc(C)c(CN2C(=O)c3ccccc3S(=O)(=O)c3ccc(C(=O)NCCc4ccc(Cl)cc4)cc32)c1,·,10µM*,5.4%
Cc1cc(NC(=O)c2cc(-c3cccc(Cl)c3)on2)no1,-8.9%,20µM*,4.7%
CCCCNC(=O)[C@@H](c1ccccc1)N1Cc2ccccc2C1=O,·,5.2%,6.5%
Cc1ccc(S(=O)(=O)N2CCCCC2)cc1NC(=O)COC(=O)CNC(=O)c1cc(Cl)cc([N+](=O)[O-])c1,-14.8%,20µM*,10µM*
COc1cc(CN2CCN(c3ccccc3F)CC2)c([N+](=O)[O-])cc1OC,2.6%,-6.1%,-3.9%
CC(C)C(NC(=O)c1ccccc1NC(=O)c1ccco1)C(=O)NNC(=O)c1ccncc1 (stereo not given),2.4%,·,·
Cc1ccc2c(c1)-c1c(ssc1=S)C(C)(C)N2C(=O)CSC1=NCCS1,29.3%,?,-2.6%
O=C(CN1C(=O)c2ccccc2C1=O)OC(C(=O)c1ccc(Cl)cc1)c1ccccc1 (stereo not given),?,31.6µM*,1.6%
CC1CN(C(=O)COC(=O)c2ccc(N(C)C)cc2)CC(C)O1 (stereo not given),7.4%,·,·
COC(=O)c1ccc(NC(=O)COc2ccccc2OC)cc1,-20.6%,-3.4%,-1.3%
O=C(Cn1c(CN2CCCCC2)nc2ccccc2c1=O)Nc1ccccc1,-4.8%,13.9%,2.2%
O=C(/C=C1\NC2(CCCC2)Cc2ccccc21)C(=O)N/N=C/c1ccccc1O,?,25.1µM*,0.7%
Cc1nc(C(=O)Nc2cc(Cl)ccc2Cl)nn1-c1cc(OC(C)C)c(Cl)cc1Cl,6.7%,25.1µM*,3.6%
SMILES,NS1 function inh,Cruzain noTriton,Cruzain inh Det
COc1ccc(/C=N/NC(=O)c2cccc([N+](=O)[O-])c2)cc1OC,5.3%,·,·
COc1ccc(Cn2c(O)c(C=Nc3ccc(C)cc3)c3ccccc3c2=O)cc1,9.8%,12.6µM*,-0.5%
O=C(NC1CCCCC1)C1CC(=O)N(c2ccccc2)C1 (stereo not given),1.0%,·,·
Cc1ccc(NC(=O)CC(=O)Nc2ccc(C)cc2C)c(C)c1,-5.5%,·,·
O=C(Nc1ncc(Cc2cccc([N+](=O)[O-])c2)s1)c1ccco1,-4.6%,·,·
O=C(NCC(c1ccccc1)c1ccccc1)c1nn(-c2ccccc2Cl)nc1CO,·,21.6%,-3.6%
c1ccc2c(c1)[nH]c1ccccc12,·,0.1%,-6.3%
O=C(Nc1ncc(Cc2ccccc2Cl)s1)c1ccc(-c2cccc([N+](=O)[O-])c2)o1,6.9%,6.31µM*,-1.3%
CC(Sc1nc(-c2ccccc2)cc(C(F)(F)F)n1)C(=O)N1CCOCC1 (stereo not given),13.3%,19.3%,1.1%
O=C(COC(=O)c1ccc(Br)o1)Nc1nc2c(F)c(F)c(F)cc2s1,2.5%,·,·
O=C(Nc1ccccc1)c1ccc(Nc2c([N+](=O)[O-])cc([N+](=O)[O-])c3ccccc23)cc1,4.7%,10µM*,-5.8%
Cc1ccc2cc(CN(Cc3ccc4c(c3)OCO4)Cc3nnnn3Cc3ccco3)c(=O)[nH]c2c1,13.5%,-3.1%,-10.1%
